Results on 8 compounds are retold here after PubChem BioAssay (NCI).

Structures are written as SMILES. About 83,000 compounds went through this panel and 20% of them were active in at least one assay; those are over-represented in the sample as a whole.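 Note: values are percent growth. 100 is the growth of untreated cells, values between 100 and 0 indicate rising inhibition; between -100 and 0 indicates cell death.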 Values without a mark were called inactive. Activity calls are given as the source filed them. Rule for the calls: active = growth percent below 10; inactive = the rest.

Among the test systems are NCI-H23 lung; NCI-H226 lung; NCI-H322M lung; NCI-H460 lung; NCI-H522 lung; A549/ATCC NSCLC; 786-0 renal; COLO 205 colon; DU-145 prostate; K-562 leukemia; MALME-3M melanoma; MDA-MB-231 breast; RXF 393 renal; SF-268 CNS; SF-295 CNS; SF-539 CNS; UACC-257 melanoma; HCT-15 colon; M14 melanoma.
Assay in all cases: NCI-60 one-dose screen, 48 h (100 = growth as untreated, 0 = no growth, -100 = all killed)
Common to all, as to conditions: 10 µM

As for `CN(CCc1ccccn1)c1ccccc1`, the growth in the assay with NCI-H23 lung is 110%; in the assay with NCI-H226 lung it was 113%; in the assay on NCI-H322M lung, 113%; in the assay on NCI-H460 lung, 118%; with NCI-H522 lung, 109%; in the assay on A549/ATCC NSCLC, 99.7%. Besides, the growth in the assay on 786-0 renal is 98.5%; in the assay on COLO 205 colon, 104%; in the assay on DU-145 prostate, 121%; in the assay on K-562 leukemia, 95.2%; in the assay on MALME-3M melanoma, 168%; with MDA-MB-231 breast, 105%. Further, the growth was 120% in the assay with RXF 393 renal; 124% in the assay on SF-268 CNS; 116% with SF-295 CNS; 94.1% in the assay with SF-539 CNS; 99.7% in the assay with UACC-257 melanoma; 89.8% with HCT-15 colon.

For the compound `Nc1c(C(=O)Nc2cccc3ccccc23)sc2nc3c(cc12)C(=O)CCC3`, the growth in the assay on NCI-H23 lung was 18%; in the assay with NCI-H226 lung, 54.1%; with NCI-H322M lung it was 37.6%; in the assay with NCI-H460 lung, 5.05% (active); with NCI-H522 lung, -8.85% (active); in the assay with A549/ATCC NSCLC it was 23.4%. Besides, the growth in the assay on 786-0 renal was 46.1%; with COLO 205 colon it was -20.7% (active); in the assay on DU-145 prostate, -9.63% (active); in the assay on K-562 leukemia, 10.3%; in the assay on MALME-3M melanoma it was 59.9%; in the assay with MDA-MB-231 breast, 8.28% (active). In addition, the growth is -5.71% (active) in the assay with RXF 393 renal; 36.1% in the assay with SF-268 CNS; -1.44% (active) in the assay with SF-295 CNS; -13.1% (active) with SF-539 CNS; 45% in the assay with UACC-257 melanoma; 12.6% in the assay on M14 melanoma. In the assay with HCT-15 colon, the growth is 18.9%.

As to `CCN(CC)CCSCCCNc1c2ccc(Cl)cc2nc2ccc(OC)cc12`, the growth is -30.8% (active) in the assay on NCI-H23 lung; 48.7% in the assay with NCI-H226 lung; -35.6% (active) in the assay with NCI-H322M lung; -39.7% (active) in the assay with NCI-H460 lung; -79.1% (active) in the assay with NCI-H522 lung; -29.5% (active) in the assay on A549/ATCC NSCLC. Also, the growth in the assay on 786-0 renal was -37.3% (active); in the assay on COLO 205 colon it was -82.9% (active); with DU-145 prostate, 1.82% (active); in the assay on K-562 leukemia, -13.3% (active); with MALME-3M melanoma, -69.1% (active); in the assay with MDA-MB-231 breast, -59.9% (active). The growth with SF-268 CNS was -39.2% (active); in the assay on SF-295 CNS, -79% (active); in the assay on SF-539 CNS, -75.2% (active); with UACC-257 melanoma, -77.1% (active); with M14 melanoma, -73.7% (active); in the assay with HCT-15 colon, -30.8% (active).

As to `COc1ccc(NC2=NC(C)(CO)CS2)cc1` (centres undefined), the growth was 97.1% with NCI-H23 lung; 103% in the assay with NCI-H226 lung; 102% in the assay on NCI-H322M lung; 100% in the assay on NCI-H460 lung; -14.7% (active) in the assay on NCI-H522 lung; 42.8% in the assay with A549/ATCC NSCLC. Further, the growth in the assay with 786-0 renal was 105%; in the assay on COLO 205 colon, 117%; in the assay on DU-145 prostate, 120%; with K-562 leukemia, 98.7%; in the assay on MALME-3M melanoma, 112%; with MDA-MB-231 breast, 97.5%. Moreover, the growth with RXF 393 renal is 130%; in the assay with SF-268 CNS it was 103%; in the assay with SF-295 CNS, 109%; in the assay on SF-539 CNS it was 89.7%; in the assay on UACC-257 melanoma it was -25.7% (active); with M14 melanoma, 101%. Also, the growth with HCT-15 colon is 90.3%.

Turning to `COc1ccc(/C(=C2\O[C@@H]([C@H]3COC(C)(C)O3)[C@H]3OC(C)(C)O[C@@H]23)c2cc(OC)c(OC)c(OC)c2)cc1O`, the growth was 72.3% in the assay on NCI-H23 lung; 108% in the assay on NCI-H226 lung; 34.8% in the assay on NCI-H322M lung; 79.4% in the assay on NCI-H460 lung; 43.4% with NCI-H522 lung; 84.2% with A549/ATCC NSCLC. In addition, the growth was 101% in the assay with 786-0 renal; 121% in the assay on COLO 205 colon; 34.8% with DU-145 prostate; 24.3% in the assay with K-562 leukemia; 43.9% in the assay on MDA-MB-231 breast; 81.9% in the assay on RXF 393 renal. Moreover, the growth in the assay on SF-268 CNS was 36.3%; with SF-295 CNS, 85.2%; in the assay with SF-539 CNS it was 9.85% (active); in the assay on UACC-257 melanoma, 107%; in the assay with M14 melanoma, 7.95% (active); in the assay on HCT-15 colon it was 26.9%.

For the compound `O=C(Nc1cccc(-n2cc(-c3ccncc3)c(-c3ccc(O)c(Cl)c3)n2)c1)c1ccc(Cl)c(Cl)c1`, the growth with NCI-H23 lung is 78.5%; in the assay on NCI-H226 lung it was 80.6%; in the assay on NCI-H322M lung it was 77.3%; with NCI-H460 lung, 20.8%; in the assay on NCI-H522 lung it was 41.5%; in the assay on A549/ATCC NSCLC, 41.2%. Also, the growth in the assay with 786-0 renal was 55.3%; in the assay on COLO 205 colon, 102%; with DU-145 prostate, 80.5%; with K-562 leukemia, 30.1%; in the assay on MALME-3M melanoma, 29.5%; in the assay on MDA-MB-231 breast, -19.9% (active). In addition, the growth in the assay with RXF 393 renal was 16%; in the assay with SF-268 CNS, 74.1%; in the assay with SF-295 CNS, 13.9%; in the assay with SF-539 CNS, 35.8%; with UACC-257 melanoma it was 10.8%; in the assay on M14 melanoma it was 29.2%. Besides, the growth with HCT-15 colon was 24%.

Take `C[C@@H]1C=C2C(=O)O[C@@H]3CC[C@H](C1)[C@]23O`: the growth in the assay on NCI-H23 lung is 80.6%; with NCI-H226 lung, 106%; in the assay with NCI-H322M lung it was 82.5%; in the assay on NCI-H460 lung, 80.9%; with NCI-H522 lung it was 2.22% (active); with A549/ATCC NSCLC it was 67.1%. In addition, the growth in the assay with 786-0 renal is 103%; in the assay with COLO 205 colon, 74%; in the assay with DU-145 prostate, -25.9% (active); in the assay on K-562 leukemia, 27.5%; in the assay with MALME-3M melanoma, 93.2%; with MDA-MB-231 breast, 89%. In addition, the growth is 9.76% (active) with RXF 393 renal; 93.3% in the assay with SF-268 CNS; 114% in the assay on SF-295 CNS; 90.8% with SF-539 CNS; 46.8% in the assay with UACC-257 melanoma; 80.2% in the assay on M14 melanoma. In the assay with HCT-15 colon, the growth was 62.5%.

Regarding `O=C(N/N=C/c1ccccc1)C(Oc1ccccc1)c1ccccc1` (centres undefined), the growth in the assay with NCI-H23 lung is 89.1%; with NCI-H226 lung, 97.5%; with NCI-H322M lung it was 94.2%; in the assay with NCI-H460 lung, 94.5%; in the assay on NCI-H522 lung, 65.5%; in the assay with A549/ATCC NSCLC it was 111%. Further, the growth in the assay on 786-0 renal was 107%; with COLO 205 colon, 109%; in the assay with DU-145 prostate it was 107%; with K-562 leukemia it was 79%; in the assay on MALME-3M melanoma, 71.8%; with MDA-MB-231 breast, 102%. Moreover, the growth in the assay on RXF 393 renal is 100%; in the assay on SF-268 CNS it was 97.1%; with SF-295 CNS, 93.7%; with SF-539 CNS, 93.7%; in the assay with UACC-257 melanoma, 96.7%; with M14 melanoma it was 95.6%. In addition, in the assay on HCT-15 colon, the growth is 91.9%.
